# Inconclusive results are not listed. Activity calls are given as the source filed them. Rule for the calls, unless noted: active = hit-call score of the fitted dose curve at least 0.9, where 1 is the maximum; inactive = score below 0.9.
# Experiments:
# [1] = target: human Phosphodiesterase 10 (PDE10), PDE10A (gene 10846) (UniProt Q9Y233); assay: NVS_ENZ_hPDE10: NovaScreen (NVS) Enzymatic Assay for human Phosphodiesterase 10 (PDE10) (AID 2283195; active = hit-call score of the fitted dose curve at least 0.9, where 1 is the maximum)
# human Phosphodiesterase 10 (PDE10), PDE10A (gene 10846), sequence (Q9Y233 whole entry, looked up): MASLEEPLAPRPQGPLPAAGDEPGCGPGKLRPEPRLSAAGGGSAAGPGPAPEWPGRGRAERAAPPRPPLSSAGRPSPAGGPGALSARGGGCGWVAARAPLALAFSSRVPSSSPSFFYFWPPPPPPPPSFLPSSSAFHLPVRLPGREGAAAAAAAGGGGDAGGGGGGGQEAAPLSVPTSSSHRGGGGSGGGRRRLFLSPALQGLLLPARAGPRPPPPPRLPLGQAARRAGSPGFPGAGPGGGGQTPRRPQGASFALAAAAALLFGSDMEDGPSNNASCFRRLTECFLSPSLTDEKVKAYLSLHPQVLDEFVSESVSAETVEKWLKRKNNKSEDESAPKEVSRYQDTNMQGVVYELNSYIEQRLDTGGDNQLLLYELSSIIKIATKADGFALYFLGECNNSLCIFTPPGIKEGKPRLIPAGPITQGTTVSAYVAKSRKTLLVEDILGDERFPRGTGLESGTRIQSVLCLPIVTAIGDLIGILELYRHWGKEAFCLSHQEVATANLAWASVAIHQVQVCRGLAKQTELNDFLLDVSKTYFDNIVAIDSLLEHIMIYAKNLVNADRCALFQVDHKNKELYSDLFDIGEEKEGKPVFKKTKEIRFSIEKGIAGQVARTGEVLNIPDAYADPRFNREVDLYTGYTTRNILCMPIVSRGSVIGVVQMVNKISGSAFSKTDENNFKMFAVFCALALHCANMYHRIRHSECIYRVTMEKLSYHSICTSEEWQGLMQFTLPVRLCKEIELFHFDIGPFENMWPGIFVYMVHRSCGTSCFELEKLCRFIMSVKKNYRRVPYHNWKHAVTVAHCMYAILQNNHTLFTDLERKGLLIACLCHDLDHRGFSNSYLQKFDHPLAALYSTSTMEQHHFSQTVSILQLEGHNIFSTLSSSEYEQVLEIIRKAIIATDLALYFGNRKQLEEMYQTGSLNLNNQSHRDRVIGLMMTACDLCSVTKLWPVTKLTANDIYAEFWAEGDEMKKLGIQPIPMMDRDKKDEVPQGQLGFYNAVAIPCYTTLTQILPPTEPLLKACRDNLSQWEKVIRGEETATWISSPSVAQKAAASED
# Outline: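 Fluorescence/mobility-shift readout of PDE10A enzyme activity, taken 1 h post-dosing. Primary screen in duplicate at 25 uM; actives (e.g. ≥30% inhibition) retested as singleton concentration-response, top concentration 50 uM.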
# [2] = read-out: Collagen IV, COL4A1 (gene 1282); assay: BSK_MyoF_CollagenIV: BioMAP Diversity Plus: MyoF Assay for Collagen IV Biomarker Activity (AID 2284247); conditions: primary human lung fibroblasts
# Outline: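 Primary human lung fibroblasts (MyoF system) dosed 24 h; Collagen IV measured by ELISA. Activity fitted in positive direction against DMSO; cytotoxicity tracked by SRB total-protein staining in parallel cultures.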
# [3] = read-out: Interleukin-8 (IL8), CXCL8 (gene 3576); assay: BSK_MyoF_IL8: BioMAP Diversity Plus: MyoF Assay for Interleukin-8 (IL8) Biomarker Activity (AID 2284261); conditions: primary human lung fibroblasts
# Outline: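 DMSO-normalised, upward-fitted IL-8 ELISA signal; human lung fibroblasts, 24 h chemical treatment.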
# [4] = read-out: Decorin, DCN (gene 1634); assay: BSK_MyoF_Decorin: BioMAP Diversity Plus: MyoF Assay for Decorin Biomarker Activity (AID 2284265); conditions: primary human lung fibroblasts
# Outline: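 In this multiplexed fibroblast system, secreted or surface decorin is detected by ELISA one day after dosing, with increases scored against the DMSO vehicle.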
# [5] = BSK_MyoF_SRB: Viability Assessment in the BioMAP Diversity Plus: MyoF Assay (AID 2284267); conditions: primary human lung fibroblasts;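 note: total protein by SRB absorbance in parallel cultures as cytotoxicity measure; cells assessed 24 h after compound addition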
# Outline: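 Human lung fibroblasts, 24 h after chemical dosing; total protein measured by 0.1% sulforhodamine B staining after 10% TCA fixation, read at 560 nm, fitted relative to DMSO baseline.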
# [6] = read-out: Matrix Metallopeptidase 1 (MMP1), MMP1 (gene 4312); assay: BSK_MyoF_MMP1: BioMAP Diversity Plus: MyoF Assay for Matrix Metallopeptidase 1 (MMP1) Biomarker Activity (AID 2284268); conditions: primary human lung fibroblasts
# Outline: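 Fibroblasts from human lung receive compound for 24 h before ELISA quantitation of MMP1. DMSO serves as baseline, and the endpoint is fitted for signal gain.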
# [7] = CCTE_Padilla_ZF_Score.General: CCTE's 144 Hour Post-fertilization zebrafish Assay Score for General Malformation, Padilla Lab (AID 2284411)
# Outline: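 Wild-type zebrafish embryos were plated singly at 6-8 hpf in 10% Hanks' and exposed in sealed wells at 26C until rinsed on 5 dpf. At 6 dpf two blinded assessors scored mortality, hatching and malformations by stereomicroscopy; gain-of-signal versus DMSO.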
# [8] = target: Bile acid receptor (Homo sapiens) (UniProt Q96RI1); assay: ATG_IR1_CIS: Attagene CIS-FACTORIAL HepG2 Assay for human Nuclear Receptor Subfamily 1 Group H Member 4 (NR1H4), IR1 submotif (AID 2282946); conditions: IR1 reporter transcription, actives raise or lower the signal
# Bile acid receptor (Homo sapiens), sequence (Q96RI1 whole entry, looked up, the tested form may be a part): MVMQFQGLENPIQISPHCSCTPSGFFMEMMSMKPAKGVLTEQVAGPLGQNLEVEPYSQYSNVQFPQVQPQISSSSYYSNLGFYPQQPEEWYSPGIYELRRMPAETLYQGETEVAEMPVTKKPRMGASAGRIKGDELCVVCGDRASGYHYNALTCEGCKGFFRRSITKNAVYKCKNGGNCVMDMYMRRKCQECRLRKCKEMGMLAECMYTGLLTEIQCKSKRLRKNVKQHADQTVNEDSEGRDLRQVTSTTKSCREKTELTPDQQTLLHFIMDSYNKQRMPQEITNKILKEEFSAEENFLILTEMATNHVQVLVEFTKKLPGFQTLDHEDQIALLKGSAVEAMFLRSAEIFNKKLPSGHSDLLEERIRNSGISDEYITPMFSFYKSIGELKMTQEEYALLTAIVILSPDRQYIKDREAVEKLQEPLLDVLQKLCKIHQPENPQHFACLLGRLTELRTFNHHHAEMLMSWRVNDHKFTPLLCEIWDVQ
# Outline: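 Transient MRTU transfection, HepG2; 24 h dosing; RNA → RT-PCR → 6-FAM primer extension → HpaI digest → capillary electrophoresis fluorescence. Gain/loss of signal fitted relative to DMSO.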
# [9] = target: Nuclear receptor subfamily 1 group I member 2 (Homo sapiens) (UniProt O75469); assay: NVS_NR_hPXR: NovaScreen (NVS) Nuclear Receptor Binding Assay for human Pregnane X Receptor (PXR) (AID 2283365; active = hit-call score of the fitted dose curve at least 0.9, where 1 is the maximum;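 note: a drop in FRET signal versus DMSO baseline means the compound binds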)
# Nuclear receptor subfamily 1 group I member 2 (Homo sapiens), sequence (O75469 whole entry, looked up): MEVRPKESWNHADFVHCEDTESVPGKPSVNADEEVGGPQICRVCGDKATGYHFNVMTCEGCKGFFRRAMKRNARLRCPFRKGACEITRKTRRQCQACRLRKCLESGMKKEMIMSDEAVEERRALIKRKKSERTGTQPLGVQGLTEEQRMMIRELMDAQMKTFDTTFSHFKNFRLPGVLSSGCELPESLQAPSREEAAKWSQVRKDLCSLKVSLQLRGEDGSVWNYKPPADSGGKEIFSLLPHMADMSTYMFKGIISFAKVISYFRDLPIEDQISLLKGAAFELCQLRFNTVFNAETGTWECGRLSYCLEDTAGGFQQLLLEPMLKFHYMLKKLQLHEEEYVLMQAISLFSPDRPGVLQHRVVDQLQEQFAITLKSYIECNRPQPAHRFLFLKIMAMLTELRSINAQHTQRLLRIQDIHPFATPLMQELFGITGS
# Outline: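 Read-out: TR-FRET, human PXR, 2 h post-dosing, cell-free. Loss of signal vs DMSO taken as binding activity; 25 uM primary, concentration series secondary.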
# [10] = target: Peroxisome proliferator-activated receptor gamma (Homo sapiens) (UniProt P37231); assay: NVS_NR_hPPARg: NovaScreen (NVS) Nuclear Receptor Binding Assay for human Peroxisome Proliferator-activated Receptor gamma (PPARg) (AID 2283370; active = hit-call score of the fitted dose curve at least 0.9, where 1 is the maximum)
# Peroxisome proliferator-activated receptor gamma (Homo sapiens), sequence (P37231 whole entry, looked up): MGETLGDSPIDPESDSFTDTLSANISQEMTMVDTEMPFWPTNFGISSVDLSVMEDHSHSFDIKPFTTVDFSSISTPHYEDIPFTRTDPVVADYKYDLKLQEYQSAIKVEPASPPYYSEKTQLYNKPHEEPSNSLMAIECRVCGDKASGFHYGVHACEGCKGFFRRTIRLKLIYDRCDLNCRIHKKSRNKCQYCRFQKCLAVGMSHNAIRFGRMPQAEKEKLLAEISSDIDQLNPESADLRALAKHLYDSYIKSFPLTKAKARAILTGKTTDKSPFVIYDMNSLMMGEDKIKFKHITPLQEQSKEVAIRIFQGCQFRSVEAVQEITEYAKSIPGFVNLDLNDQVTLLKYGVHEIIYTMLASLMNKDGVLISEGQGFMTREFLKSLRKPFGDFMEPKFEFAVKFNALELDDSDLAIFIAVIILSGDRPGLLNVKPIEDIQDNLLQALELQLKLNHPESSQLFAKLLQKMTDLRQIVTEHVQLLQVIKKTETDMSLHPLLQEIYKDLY
# Outline: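 Extracted receptor protein, cell-free; compound incubated 2 h then fluorescence polarization read. Baseline: DMSO. Actives from 25 uM duplicate screen re-run across concentrations.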
# [11] = CCTE_Deisenroth_AIME_384WELL_CTox_Inactive: Cytotoxicity Assessment (CTOX) in CCTE's 384-well Estrogen Receptor Transactivation Assay without AIME metabolic competence (metabolism negative), Deisenroth Lab (AID 2284039; active = hit-call score of the fitted dose curve at least 0.9, where 1 is the maximum;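 note: cell viability via live-cell protease substrate cleaved to fluorescent probe; cells exposed 24 h to medium preincubated 2 h with alginate-water beads without S9; loss of fluorescence signal means loss of viability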)
# Outline: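 Metabolism-negative arm: chemicals (10-point, 0.002 - 200 uM) preincubated 2 h with alginate-water lids, medium moved onto VM7Luc4E2 cells for 24 h. Fluorescent live-cell protease readout; bidirectional curve fit.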
# [12] = CEETOX_H295R_MTT_cell_viability: Viability Assessment in the CeeTox HT-H295R MTT Assay (AID 2283718)
# Outline: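 H295R cells prestimulated 48 h with 10 uM forskolin, then exposed 48 h to test chemical (0.1% DMSO final). Viability by MTT (0.5 mg/ml, 4 h, 37 C), absorbance 570/650 nm; percent change versus DMSO, bidirectional fit.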
# [13] = tested on: SERPINA7 (gene 6906); assay: CCTE_GLTED_hTBG: CCTE's human Thyroxine-binding Globulin (TBG) Inhibition Assay, Great Lakes Toxicology and Ecology Division (GLTED) Lab (AID 2284343; active = hit-call score of the fitted dose curve at least 0.9, where 1 is the maximum;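 note: active chemicals lower fluorescence versus DMSO baseline by displacing probe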)
# Outline: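 Human TBG incubated 2 h with test chemical; displacement of ANSA probe read by fluorescence, 380 nm excitation/475 nm emission. Loss of signal relative to DMSO.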
# [14] = tested on: TTR (gene 7276); assay: CCTE_GLTED_hTTR_0.125uM: CCTE's human Transthyretin (hTTR) Inhibition Assay, with 0.125uM TTR, Great Lakes Toxicology and Ecology Division (GLTED) Lab (AID 2284431);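 note: hits lower the fluorescence signal relative to DMSO baseline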
# Outline: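 Activity is defined as decreased ANSA fluorescence (ex 380, em 475) from human transthyretin, 0.125uM, following 2-hour chemical exposure in a cell-free setup, with DMSO as baseline.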
# [15] = tested on: Thyroperoxidase (TPO), gene 54314; assay: CCTE_Simmons_AUR_rTPO: CCTE's Amplex UltraRed Assay for Thyroperoxidase (TPO) Inhibition, Simmons Lab (AID 2283662; active = hit-call score of the fitted dose curve at least 0.9, where 1 is the maximum;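 note: potency for loss of signal meaning inhibition of peroxidase activity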)
# Outline: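 Cell-free peroxidase activity assay using rat thyroid gland microsomes with excess H2O2 (300 uM) and 25 uM Amplex UltraRed. Compounds tested from 5 nM to 87.5 uM; fluorescence measured after 30 min at 37C, analysed relative to DMSO baseline.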
# [16] = target: Bile acid receptor (Homo sapiens) (UniProt Q96RI1); assay: OT_FXR_FXRSRC1_0480: Odyssey Thera (OT) 8-hour HEK293T Protein-Complementation Assay for Farnesoid X receptor/SRC-1 Co-activator (AID 2283383; active = hit-call score of the fitted dose curve at least 0.9, where 1 is the maximum)
# Outline: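 HEK293T protein-fragment complementation assay: FXR and SRC-1 coactivator are fused to reporter fragments, and their interaction restores a fluorescent reporter. Readout was taken 8 h after dosing, with gain of signal fit relative to DMSO.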
# [17] = tested on: Sodium/Iodide Symporter (NIS), SLC5A5 (gene 6528); assay: CPHEA_Stoker_NIS_Inhibition_RAIU: CPHEA's Radioactive Iodide Uptake (RAIU) Assay for Sodium/Iodide Symporter (NIS) Inhibition, Stoker and Laws Labs (AID 2283841; active = hit-call score of the fitted dose curve at least 0.9, where 1 is the maximum)
# Outline: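 Iodide uptake through human NIS is measured in an engineered HEK293T line. Cells take up 125I (329pM final) for 2 hours at room temperature alongside chemicals at 0.001–100uM. Retained radioactivity is counted, and the signal is expressed against DMSO controls.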
# [18] = ATG_PPRE_CIS: Attagene CIS-FACTORIAL HepG2 Assay for human Peroxisome Proliferator-activated Response Element (PPRE) (AID 2282958); conditions: HepG2 PPRE cis-element reporter, Attagene transcription factor profiling; actives raise or lower the signal
# Outline: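 After human HepG2 hepatoma cells were transiently transfected with cis-promoter reporter constructs, they were exposed to test chemicals for 24 hours. Reporter RNA was then reverse-transcribed, PCR-amplified, FAM-labeled, HpaI-digested and quantified by capillary electrophoresis.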
# [19] = target: rat Thyrotropin Releasing Hormone Receptor (TRH), Trhr (gene 25570) (UniProt Q01717); assay: NVS_GPCR_rTRH: NovaScreen (NVS) G Protein-Coupled Receptor Assay for rat Thyrotropin Releasing Hormone Receptor (TRH) (AID 2283329; active = hit-call score of the fitted dose curve at least 0.9, where 1 is the maximum;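 note: hit means lower bound tracer signal versus DMSO baseline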)
# rat Thyrotropin Releasing Hormone Receptor (TRH), Trhr (gene 25570), sequence (Q01717 whole entry, looked up): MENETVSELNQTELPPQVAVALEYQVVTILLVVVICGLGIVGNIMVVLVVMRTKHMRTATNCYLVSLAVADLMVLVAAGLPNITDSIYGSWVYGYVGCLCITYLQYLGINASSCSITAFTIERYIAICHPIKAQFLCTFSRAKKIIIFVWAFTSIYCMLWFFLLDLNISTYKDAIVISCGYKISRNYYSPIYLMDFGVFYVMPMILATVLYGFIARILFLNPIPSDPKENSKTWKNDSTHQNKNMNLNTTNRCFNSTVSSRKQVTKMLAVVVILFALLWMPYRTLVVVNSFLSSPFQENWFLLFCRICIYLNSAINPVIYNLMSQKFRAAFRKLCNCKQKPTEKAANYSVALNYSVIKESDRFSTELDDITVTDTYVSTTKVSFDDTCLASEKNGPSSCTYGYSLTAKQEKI
# Outline: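 Rat forebrain membrane prep, radioligand displacement, filter scintillation readout at 4 h. Single conc 25 uM, duplicate; actives retested as concentration series. DMSO = negative control/baseline.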
structure (smiles),measurement,setting,value
CCCCCCCCCCCCCCCCCC[N+](C)(C)C,AC50,[1],1.71 µM (active)
same,AC50,[2],3.72 µM (active)
same,AC50,[3],8.89 µM (active)
same,outcome,[4],inactive
same,AC50,[5],3.6 µM (active)
same,AC50,[6],1.24 µM (active)
same,outcome,[7],inactive
Cc1ccnc(N)c1,outcome,[8],inactive
O=C(CC(C(=O)OC1CCCCC1)S(=O)(=O)O)OC1CCCCC1 (stereo not given),AC50,[9],8.32 µM (active)
same,outcome,[10],inactive
same,outcome,[11],inactive
O=C1NC(=O)C2CC=CCC12 (stereo not given),outcome,[8],inactive
Cc1cc(O)cc(C)c1Cl,outcome,[12],inactive
same,AC50,[13],22.3 µM (active)
same,AC50,[14],7.71 µM (active)
CC(=O)CCc1ccccc1,outcome,[1],inactive
Cc1cc(-n2nc3ccc(Cl)cc3n2)c(O)c(C(C)(C)C)c1,outcome,[2],inactive
same,outcome,[3],inactive
same,outcome,[4],inactive
same,outcome,[5],inactive
same,outcome,[6],inactive
same,outcome,[7],inactive
CCCCC(CC)COC(=O)CS (stereo not given),AC50,[15],25.6 µM (active)
NC(=O)c1ccc([N+](=O)[O-])cc1Cl,outcome,[8],inactive
Cc1cc2nc3c(=O)[nH]c(=O)nc-3n(C[C@H](O)[C@H](O)[C@H](O)CO)c2cc1C,AC50,[16],37.3 µM (active)
same,AC50,[17],25.8 µM (active)
C=C(C)C(=O)OCCCCCC,outcome,[18],inactive
CN(C)Cc1cc(C(C)(C)C)c(O)c(C(C)(C)C)c1,outcome,[18],inactive
CCC(C)(CCC(C)C)C(=O)O (stereo not given),outcome,[11],inactive
CCCOCCC,outcome,[18],inactive
same,outcome,[1],inactive
CCCC(=O)OC/C=C(\C)CCC=C(C)C,outcome,[8],inactive
CCOC(=O)CC(=O)OCC,outcome,[16],inactive
O=C(c1ccccc1)c1ccccc1O,AC50,[13],17.9 µM (active)
same,AC50,[14],1.05 µM (active)
CCCCCCC1CCC(=O)O1 (stereo not given),outcome,[19],inactive
same,outcome,[11],inactive
c1ccc(CNc2ncnc3nc[nH]c23)cc1,outcome,[12],inactive
Sc1nc2ccccc2s1,AC50,[18],35.7 µM (active)
same,AC50,[15],1.42 µM (active)
same,outcome,[12],inactive
same,outcome,[2],inactive
same,outcome,[3],inactive
same,outcome,[4],inactive
same,outcome,[5],inactive
same,outcome,[6],inactive
same,AC50,[13],50 µM (active)
same,AC50,[7],5.5 µM (active)
same,AC50,[14],9.1 µM (active)
CCCCCCC(O)CCCCCCCCCCC(=O)OC (stereo not given),outcome,[2],inactive
same,outcome,[3],inactive
same,outcome,[4],inactive
same,outcome,[5],inactive
same,outcome,[6],inactive
C=C(C)C(=O)OCC1CCCO1 (stereo not given),outcome,[8],inactive
CO[Si](CCCNCCN)(OC)OC,outcome,[18],inactive
CN(C)c1ccc(C(c2ccccc2)c2ccc(N(C)C)cc2)cc1,AC50,[15],10.6 µM (active)
same,AC50,[2],11.9 µM (active)
same,outcome,[3],inactive
same,outcome,[4],inactive
same,outcome,[5],inactive
same,outcome,[6],inactive
same,AC50,[7],22.3 µM (active)
OCCc1ccccn1,outcome,[18],inactive
CC(C)(Oc1ccc(Cl)cc1)C(=O)O,outcome,[18],inactive
CCOC(=O)c1ccccc1,outcome,[9],inactive
same,outcome,[10],inactive
Nc1ccc(S(=O)(=O)Nc2cnc3ccccc3n2)cc1,outcome,[9],inactive
same,AC50,[15],0.715 µM (active)
CCCCCC[C@@H](O)C/C=C\CCCCCCCC(=O)O,outcome,[19],inactive
same,AC50,[10],15.1 µM (active)
same,AC50,[16],74.3 µM (active)
same,outcome,[17],inactive
same,AC50,[13],41.4 µM (active)
same,AC50,[14],10.8 µM (active)
O=C(C(=O)c1ccccc1)c1ccccc1,AC50,[2],0.913 µM (active)
same,outcome,[3],inactive
same,outcome,[4],inactive
same,outcome,[5],inactive
same,outcome,[6],inactive
CC(=O)OC(C)(C)Cc1ccccc1,outcome,[8],inactive
same,outcome,[16],inactive
same,outcome,[11],inactive
C=C1CC[C@H]2C[C@@H]1C2(C)C,outcome,[19],inactive
same,outcome,[9],inactive

# Reference: PubChem BioAssay (EPA / NIEHS)
